NTMT1 inh: blocks human N-terminal methyltransferase 1 activity. NTMT1 MTase-Glo SAH luminescence, purified enzyme. Potency, µM (series often up to 114 µM), for inactives: at the top dose activity change, negative = inhibition, actives largely listed as inhibitors. actives 2.5% (n = 59,000);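 further: potency means the concentration at half of the fitted maximal effect; plate controls were DMSO vehicle for no effect and no enzyme for full effect; nearly all actives have a fitted effect of over 65% in size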
GPR32 ag: GPR32 (DRV1) agonism, beta-arrestin recruitment | O75388 | CHO-K1 GPR32 beta-arrestin PathHunter luminescence, 90 min; zero percent set by DMSO-only wells | activation, % at 76.9 µM | actives 2.5% (n = 48,000) | AID 1346428;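 active means activation of at least 60% and not above a set upper limit, about 1 call in 100 departs from these limits; inconclusive means activation of 40% to 60%, or above that upper limit; inactive means activation under 40%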; further: 0% is about no effect
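Beta-arrestin recruitment read-out: luminescence from complemented beta-Gal in CHO-K1 GPR32 PathHunter cells, measured 1 h after detection reagent at ambient temperature following 90 min compound exposure at 37 °C; DMSO served as basal (EC0) control.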
PTAP-TSG101 blk: inhibitors of HIV-1 PTAP binding to human TSG101, validation. Q99816. Fluorescence polarization, FITC-PTAP peptide/Tsg101, 20 min. Potency, µM (titrated, usually from 115 µM), most hits filed as inhibitors. 44,000 tested, under 10 active; further: potency means the concentration at half of the fitted maximal effect; 0% is about no effect
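qHTS FP binding, 20 min r.t.: 10 uM Tsg101 domain + 50 nM FITC-PTAP peptide, pH 7.5 HEPES buffer with TCEP and EDTA.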
GALC G270D act: raises human GALC G270D mutant activity in cells | actives 0.1% (n = 45,000) | Potency, µM (top dose mostly 57.5 µM), actives largely listed as activators | 145M-Twi-hGALC-G270D cells (Twitcher mouse brain line with human GALC G270D), HMU-beta-Gal fluorescence, 48 h; further: potency means the concentration at half of the fitted maximal effect; 0% is about no effect; nearly all actives have a fitted effect of over 65% in size
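Fluorescence readout: HMU-β-gal cleavage by mutant GALC (0.1 mM final, citrate/phosphate pH 5.2 with 1 mg/mL taurocholate), stopped with carbonate/bicarbonate plus Triton X-100. Cells: murine Twitcher 145M-Twi expressing human G270D GALC; qHTS for activators.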
GALK inhibitor: inhibits human galactokinase; recombinant GALK, Kinase-Glo ATP luminescence, 1 h; Potency, µM (highest dose often 57.5 µM), for the others: at the top dose activity, negative = inhibition, most hits filed as inhibitors; 44,000 tested, under 10 active; AID 1347072;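 further: plate controls were full GALK reaction for no effect and reaction lacking GALK for full effect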
Target sequence (P51570 whole entry, looked up): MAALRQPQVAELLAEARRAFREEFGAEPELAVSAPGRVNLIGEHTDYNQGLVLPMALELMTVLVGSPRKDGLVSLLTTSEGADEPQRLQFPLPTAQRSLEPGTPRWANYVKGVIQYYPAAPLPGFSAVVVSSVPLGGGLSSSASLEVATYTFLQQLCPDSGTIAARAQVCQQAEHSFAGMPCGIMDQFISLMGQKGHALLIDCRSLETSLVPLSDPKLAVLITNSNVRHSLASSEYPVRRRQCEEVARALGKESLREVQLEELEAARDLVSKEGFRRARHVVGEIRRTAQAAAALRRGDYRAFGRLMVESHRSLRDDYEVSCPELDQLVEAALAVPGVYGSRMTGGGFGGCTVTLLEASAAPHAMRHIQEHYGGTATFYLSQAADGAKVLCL
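Reactions with and without enzyme served as controls. GALK at 5 nM phosphorylates 100 uM galactose using 35 uM ATP (HEPES pH 8.0, Mg2+) for 1 h at RT, with luminescence read 10 min after adding Kinase-Glo Plus.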
B2AR arrestin ag: beta-arrestin recruitment by human beta2-adrenergic receptor ligands; HTLA Tango cells, beta-arrestin recruitment, luciferase luminescence, 18 h; Potency, µM (top dose mostly 46.1 µM), usual class: activators; 44,000 tested, under 10 active;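 further: potency means the concentration at half of the fitted maximal effect; 0% = DMSO and full agonism = EC100 isoproterenol or metaproterenol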
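Receptor–beta-arrestin recruitment read by tTA-responsive luciferase: compound titrations (up to 46 µM) incubated 18 h with Tango cells, then luminescent substrate 15 min at room temperature. Concentration-response fits classified by r2, efficacy and activity.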
* hit, by the source's call; i = inactive; u = inconclusive; x = not tested or not shown; ! = repeats disagree; [ ] = dose if it differs, or a comment. The list is not random: actives were taken first. Their share in the collection is about 3.6%. Unless noted, the call rests on the fitted dose curve; in most records, active means well fitted curve in the direction sought with a large enough effect; inconclusive means small, poorly fitted or top-dose-only effect, or another doubt; inactive means no such curve, though single readings can be large; an effect the other way counts as inactive or inconclusive.

SMILES | NTMT1 inh | GPR32 ag | PTAP-TSG101 blk | GALC G270D act | GALK inhibitor | B2AR arrestin ag
COc1ccc2c(c1)Oc1nc(-c3ccc(C)cc3)nc(SCC(=O)Nc3cccc(C(=O)O)c3)c1C2 | 22µM* | x | x | x | x | x
CC(=O)OC1CC(=O)C2(C)C3CC4=C(OC(C)CC4=O)OC3(C)CCC2C1(C)C (stereo not drawn) | -17%[29.8 µM] | x | x | x | x | x
COc1ccccc1NC(=O)c1ccc2ccccc2c1 | 3% | x | x | x | x | x
Cc1ccc(C(=O)Nc2cccc(O)c2)cc1S(=O)(=O)N1CCCCCC1 | u | 82* | i | i | 0% | i
CC(CC(=O)NCc1ccc(Cl)cc1Cl)CC1=NS(=O)(=O)c2ccccc2N1 (stereo not drawn) | 15% | 66* | i | i | 1% | i
COc1ccc(C2C=C(c3ccccc3)Nc3nc(NS(=O)(=O)c4ccc(C)cc4)nn32)cc1 (stereo not drawn) | u | u | i | i | -11% | i
O=C1Nc2ccc(I)cc2/C1=C/c1cc(Br)c(O)c(Br)c1 | 3.5µM* | -23 | x | x | x | x
N#Cc1ncc(C(=O)OCC(=O)NC2C3CC4CC(C3)CC2C4)cn1 (stereo not drawn) | 8% | x | x | x | x | x
Nc1ccc(-c2cnc(N)c(-c3ccc(Cl)cc3)c2)cn1 | 6% | x | x | x | x | x
Cc1cccn2c(=O)c3cc(C(=O)NCC(C)C)sc3nc12 | -19% | 3 | i | 4µM* | -1% | i
CCOc1ccccc1C(=O)Nc1ccc2nc(N(CC)CC)cc(C)c2c1 | -5% | -10 | i | i | 3% | i
O=C(Nc1ccc(S(=O)(=O)Nc2nccs2)cc1)c1ccnc(-c2ccccc2)c1 | -2% | x | x | x | x | x
CC1(C)CC2C(O)C3=C(CC(C)(O)C2C1)C(=O)OC3O (stereo not drawn) | 8%[57.5 µM] | x | x | x | x | x
COc1ccc(-c2nnc(SCC(=O)N(C)C3CCCCC3)o2)cc1OC | -5% | 5 | i | i | -2% | i
Cc1cc2ccccc2n1CCNC(=O)c1cccc(Cl)c1 | 0% | 116* | i | i | 1% | i
CCC(C=C[C@@H]1OC(=O)C=C[C@H]1C)=C[C@H](C)CC=CC(C)=C[C@@H](C)C(=O)[C@@H](C)[C@H](O)[C@@H](C)CC(C)=CC(=O)O | 1µM* | x | x | x | x | x
CCOC(=O)N1CCc2c(sc(NCc3cccs3)c2C(=O)Nc2ccc(OC)cc2OC)C1 | 11% | 1 | i | u | 2% | i
O=C(Nc1ccc(S(=O)(=O)Nc2nccs2)cc1)[C@@H]1CC[C@H](C(=O)c2ccccc2)C1 | 0% | x | x | x | x | x
COc1ccc(NS(=O)(=O)c2ccc3[nH]c4c(c3c2)CCCC4)cc1Cl | -4% | 90* | i | i | -3% | i
CCNC(=O)c1noc(-c2cc(Cl)c(O)cc2O)c1-c1ccc(OC)cc1 | 4%[57.5 µM] | x | x | x | x | x
O=C(Nc1ccc(F)cc1)c1ccc2c(c1)NC(=O)c1ccccc1S2 | x | 76* | i | x | 11% | i
CC1CCN(S(=O)(=O)c2nnc(NC(=O)c3cccc(F)c3)s2)CC1 | 24% | 43 | i | i | -3% | i
O=c1[nH]nc(Sc2ncc([N+](=O)[O-])s2)n1-c1ccc2c(c1)OCCO2 | 4.3µM*! | x | x | x | x | x
Cc1cccc(CNC(=O)c2ccc(-c3nc(CS(=O)(=O)c4ccccc4)c(C)o3)cc2)c1 | -5% | 80* | i | u | -1% | i
Cc1cc(=O)n(CC(=O)N2CCN(c3ccc(F)cc3)CC2)c2c1c(C)nn2C | -12% | 71* | i | i | 0% | i
CCOc1ccccc1NC(=O)c1c(NCc2ccc(C)o2)sc2c1CCCCC2 | 25µM* | -14 | i | i | 2% | i

Source: PubChem BioAssay
